{"source": "the supplement of paper PMC3334620", "note": "Over roughly 33,000 sequences, “E-score (-0.5 to 0.5)” has its median near -0.056; the highest 2% begin near 0.38. Shown is part of a subset that was picked to be rich in the highest values.", "data": [{"target": "Stb4 (UniProt P50104)", "sequence (P50104 whole entry, the tested form may be a part)": "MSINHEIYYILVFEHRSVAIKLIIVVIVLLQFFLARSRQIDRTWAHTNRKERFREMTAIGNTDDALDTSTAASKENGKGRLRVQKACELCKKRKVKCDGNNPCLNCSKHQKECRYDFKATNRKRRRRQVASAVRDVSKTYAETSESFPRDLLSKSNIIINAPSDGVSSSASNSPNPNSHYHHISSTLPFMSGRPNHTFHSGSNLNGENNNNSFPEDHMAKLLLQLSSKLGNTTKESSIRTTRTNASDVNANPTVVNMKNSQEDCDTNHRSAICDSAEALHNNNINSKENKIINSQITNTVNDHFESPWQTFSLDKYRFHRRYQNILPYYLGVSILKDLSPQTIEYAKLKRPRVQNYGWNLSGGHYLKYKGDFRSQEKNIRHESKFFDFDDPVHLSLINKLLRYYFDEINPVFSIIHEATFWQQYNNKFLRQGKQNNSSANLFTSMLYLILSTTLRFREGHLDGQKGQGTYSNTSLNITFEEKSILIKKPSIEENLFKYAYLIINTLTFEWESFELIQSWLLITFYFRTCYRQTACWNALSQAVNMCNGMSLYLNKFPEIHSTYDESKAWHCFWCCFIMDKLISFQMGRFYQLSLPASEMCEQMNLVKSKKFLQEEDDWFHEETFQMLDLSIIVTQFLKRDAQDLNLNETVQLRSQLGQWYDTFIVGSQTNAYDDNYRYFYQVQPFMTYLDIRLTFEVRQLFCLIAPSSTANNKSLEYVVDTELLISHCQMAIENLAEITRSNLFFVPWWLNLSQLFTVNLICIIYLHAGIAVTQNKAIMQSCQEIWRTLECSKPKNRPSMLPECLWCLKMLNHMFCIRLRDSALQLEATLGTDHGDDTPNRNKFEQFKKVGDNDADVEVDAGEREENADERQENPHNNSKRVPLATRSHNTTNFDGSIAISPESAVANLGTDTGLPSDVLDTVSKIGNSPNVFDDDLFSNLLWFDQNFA", "assay": "PBM E-score (8-mer binding enrichment) (E-score (-0.5 to 0.5)); higher = stronger / more preferred TF binding", "conditions": "protein concentration: 200 nM; construct: GST-DNA-binding domain", "method_in_brief": "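Universal all-10-mer Agilent arrays, double-stranded by primer extension on fresh or once-stripped slides, were probed with about 100-200 nM GST-tagged yeast transcription factors made by PURExpress. Fluorescent anti-GST detected bound protein, and masliner normalised the scans. E-scores from the Universal PBM Analysis Suite were given to each ungapped eight-base word pooled with its reverse complement.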", "values": [{"sequence": "AGACCTTG", "PBM E-score": -0.312}, {"sequence": "CTGGAGCA", "PBM E-score": -0.262}, {"sequence": "GTTTCGGA", "PBM E-score": 0.43}, {"sequence": "ACCCCGAT", "PBM E-score": 0.266}, {"sequence": "CCGGATTA", "PBM E-score": 0.319}, {"sequence": "CGGATCCG", "PBM E-score": 0.462}, {"sequence": "GATCCTTA", "PBM E-score": -0.0996}, {"sequence": "ATTACGCA", "PBM E-score": 0.00056}, {"sequence": "AATTCGGG", "PBM E-score": 0.39}, {"sequence": "AATATTCC", "PBM E-score": 0.347}, {"sequence": "CAGCTCGC", "PBM E-score": -0.13}, {"sequence": "CAGAAAGC", "PBM E-score": -0.131}, {"sequence": "CCCGTCGG", "PBM E-score": 0.386}, {"sequence": "AACCGGGG", "PBM E-score": 0.164}, {"sequence": "CGTTACTA", "PBM E-score": -0.124}, {"sequence": "AACGAGGT", "PBM E-score": -0.293}, {"sequence": "AGTTCCGA", "PBM E-score": 0.474}, {"sequence": "ACATCCCA", "PBM E-score": -0.0846}, {"sequence": "CCGAACAC", "PBM E-score": 0.372}, {"sequence": "CGCAGGAA", "PBM E-score": -0.0189}, {"sequence": "ACAGCCAA", "PBM E-score": -0.135}, {"sequence": "AAACCCGC", "PBM E-score": 0.246}, {"sequence": "CATCGGGC", "PBM E-score": 0.181}, {"sequence": "ACGGCAGA", "PBM E-score": 0.156}, {"sequence": "ACCCTCGG", "PBM E-score": 0.426}, {"sequence": "CCACCACG", "PBM E-score": -0.109}, {"sequence": "ACCCGAGT", "PBM E-score": 0.423}, {"sequence": "ATCCGGTC", "PBM E-score": 0.302}, {"sequence": "AGATCCCG", "PBM E-score": 0.407}, {"sequence": "CGGATCAG", "PBM E-score": 0.33}, {"sequence": "ACTTCGCA", "PBM E-score": -0.156}, {"sequence": "GCCGAATA", "PBM E-score": 0.427}, {"sequence": "ATTAGTAA", "PBM E-score": 0.076}, {"sequence": "AGATAGTG", "PBM E-score": -0.0913}, {"sequence": "AGGTTGGC", "PBM E-score": -0.205}, {"sequence": "CCGGCAGA", "PBM E-score": 0.286}, {"sequence": "CGCGGCCG", "PBM E-score": 0.136}, {"sequence": "GCACGGAC", "PBM E-score": 0.13}, {"sequence": "CCGGCATC", "PBM E-score": 0.28}, {"sequence": "CTGCCTAA", "PBM E-score": -0.169}, {"sequence": "AAAGCCCT", "PBM E-score": -0.106}, {"sequence": "GCCGACTA", "PBM E-score": 0.166}, {"sequence": "ATTTCGCG", "PBM E-score": 0.0954}, {"sequence": "AACGGCTA", "PBM E-score": 0.16}, {"sequence": "CCTCGGCG", "PBM E-score": 0.411}, {"sequence": "CTGCCGCA", "PBM E-score": 0.0287}, {"sequence": "AACACCCG", "PBM E-score": 0.4}, {"sequence": "TCTAGAGA", "PBM E-score": -0.256}, {"sequence": "CATTCGCC", "PBM E-score": -0.0759}, {"sequence": "CGTACCGA", "PBM E-score": 0.334}, {"sequence": "CTAGTCCA", "PBM E-score": -0.153}, {"sequence": "CGGATAAA", "PBM E-score": 0.465}, {"sequence": "GCGCCGCA", "PBM E-score": 0.0423}, {"sequence": "AGCTCGGA", "PBM E-score": 0.454}, {"sequence": "CCGACCCG", "PBM E-score": 0.407}, {"sequence": "CACCTCGC", "PBM E-score": 0.0165}, {"sequence": "CAGGTGGA", "PBM E-score": -0.236}, {"sequence": "GTGCCGAA", "PBM E-score": 0.441}, {"sequence": "CAACCACC", "PBM E-score": 0.0572}, {"sequence": "GTGGGAAC", "PBM E-score": -0.102}, {"sequence": "ACTCGGTC", "PBM E-score": 0.204}, {"sequence": "CCGACGCG", "PBM E-score": 0.397}, {"sequence": "CTCGGGTC", "PBM E-score": 0.434}, {"sequence": "AAGATCCC", "PBM E-score": 0.126}, {"sequence": "GCTACCCC", "PBM E-score": -0.0436}, {"sequence": "AGGATGTA", "PBM E-score": -0.177}, {"sequence": "GATTGCTA", "PBM E-score": -0.122}, {"sequence": "AGTTCGGC", "PBM E-score": 0.357}, {"sequence": "ATTTCCGC", "PBM E-score": 0.307}, {"sequence": "AGTCCCGA", "PBM E-score": 0.389}, {"sequence": "AGTAAAAC", "PBM E-score": -0.181}, {"sequence": "CCGAGTTA", "PBM E-score": 0.34}, {"sequence": "ACTCTGAC", "PBM E-score": -0.0524}, {"sequence": "AACGGAAG", "PBM E-score": 0.284}, {"sequence": "GAAGAGTC", "PBM E-score": -0.0545}, {"sequence": "GCCCGAAC", "PBM E-score": 0.262}, {"sequence": "ACTCGGAC", "PBM E-score": 0.327}, {"sequence": "CTTGCCGC", "PBM E-score": 0.18}, {"sequence": "GACCCAAC", "PBM E-score": -0.116}, {"sequence": "ACTCGGGG", "PBM E-score": 0.286}, {"sequence": "TATAGACA", "PBM E-score": -0.192}, {"sequence": "ATCTCCGA", "PBM E-score": 0.396}, {"sequence": "ATGTTCCC", "PBM E-score": 0.153}, {"sequence": "CACATCCC", "PBM E-score": 0.187}, {"sequence": "ACGCTCGC", "PBM E-score": -0.227}, {"sequence": "ATAGCCGC", "PBM E-score": 0.236}, {"sequence": "AATCGGAG", "PBM E-score": 0.277}, {"sequence": "GCGAAATA", "PBM E-score": 0.0947}, {"sequence": "ACGGAAGC", "PBM E-score": 0.337}, {"sequence": "CATACAGA", "PBM E-score": -0.0776}, {"sequence": "CTCTCAGC", "PBM E-score": -0.362}, {"sequence": "CCTTCTTA", "PBM E-score": -0.143}, {"sequence": "CACCTCGG", "PBM E-score": 0.393}, {"sequence": "TCACGAAA", "PBM E-score": -0.0978}, {"sequence": "GAGTAATC", "PBM E-score": -0.0725}, {"sequence": "CCCGAAAA", "PBM E-score": 0.428}, {"sequence": "AATCGGTA", "PBM E-score": 0.205}, {"sequence": "CAGAATAA", "PBM E-score": -0.0851}, {"sequence": "ACTTTCGG", "PBM E-score": 0.416}, {"sequence": "AGGAAAGA", "PBM E-score": -0.174}, {"sequence": "CGCCACGC", "PBM E-score": -0.108}, {"sequence": "CTGGGATC", "PBM E-score": -0.0424}, {"sequence": "CACCTCGA", "PBM E-score": -0.0678}, {"sequence": "AGTATCCC", "PBM E-score": -0.0361}, {"sequence": "GCTTCCGA", "PBM E-score": 0.473}, {"sequence": "GATCTTGC", "PBM E-score": 0.0905}, {"sequence": "CCGGATGA", "PBM E-score": 0.366}, {"sequence": "GCGGGGGA", "PBM E-score": 0.0109}, {"sequence": "ACCCAGCG", "PBM E-score": -0.0996}, {"sequence": "AATTCGAA", "PBM E-score": -0.191}, {"sequence": "TGCACTAA", "PBM E-score": -0.112}, {"sequence": "ATTTGAGG", "PBM E-score": -0.0518}, {"sequence": "ATACCTCC", "PBM E-score": -0.0529}, {"sequence": "GGAGTATA", "PBM E-score": 0.235}, {"sequence": "TATTTCGA", "PBM E-score": 0.00011}, {"sequence": "ACCGAGTA", "PBM E-score": 0.321}, {"sequence": "CACAGTGG", "PBM E-score": -0.0386}, {"sequence": "CGTCGGCA", "PBM E-score": 0.38}, {"sequence": "ACTTCGCG", "PBM E-score": 0.116}, {"sequence": "CCCGGGAC", "PBM E-score": 0.387}, {"sequence": "AGTGACAT", "PBM E-score": -0.243}, {"sequence": "CACACCCG", "PBM E-score": 0.3}, {"sequence": "CTATCCGC", "PBM E-score": 0.396}, {"sequence": "ACGAAGTA", "PBM E-score": -0.0487}, {"sequence": "CTTTCCAC", "PBM E-score": 0.0376}, {"sequence": "ATCGGAGG", "PBM E-score": 0.199}, {"sequence": "ATCTTCGG", "PBM E-score": 0.423}, {"sequence": "TAAATGGA", "PBM E-score": -0.104}, {"sequence": "CTCGGCGC", "PBM E-score": 0.383}, {"sequence": "CCGGTCAC", "PBM E-score": 0.108}, {"sequence": "AGGTACGA", "PBM E-score": -0.0929}, {"sequence": "CTCGGTAC", "PBM E-score": 0.383}, {"sequence": "CATATCCA", "PBM E-score": -0.178}, {"sequence": "CCCCGACG", "PBM E-score": 0.277}, {"sequence": "AGCTTCGC", "PBM E-score": -0.276}, {"sequence": "AGCATTCA", "PBM E-score": -0.0667}, {"sequence": "ACCGCAGG", "PBM E-score": 0.0861}, {"sequence": "TAACTTCA", "PBM E-score": -0.143}, {"sequence": "GATCCGCA", "PBM E-score": 0.316}, {"sequence": "AGCCGACG", "PBM E-score": 0.353}, {"sequence": "GAGCCGCA", "PBM E-score": 0.0237}, {"sequence": "ATATCGGA", "PBM E-score": 0.383}, {"sequence": "TCGGGACA", "PBM E-score": 0.408}, {"sequence": "GCCATGGC", "PBM E-score": -0.361}, {"sequence": "CCCCGAAC", "PBM E-score": 0.338}, {"sequence": "AACTTGGG", "PBM E-score": 0.0814}, {"sequence": "AAGCCGCA", "PBM E-score": 0.167}, {"sequence": "AGAGCAAC", "PBM E-score": -0.287}, {"sequence": "CCCTGACC", "PBM E-score": 0.0155}, {"sequence": "CTCGCGAG", "PBM E-score": -0.0385}, {"sequence": "AAGTCTTC", "PBM E-score": -0.108}, {"sequence": "ATTCGGAA", "PBM E-score": 0.456}, {"sequence": "CTCCGGGC", "PBM E-score": 0.131}, {"sequence": "CAACACAG", "PBM E-score": -0.278}, {"sequence": "ATTATGGA", "PBM E-score": -0.154}, {"sequence": "GCTCATCC", "PBM E-score": 0.127}, {"sequence": "AATCAGGC", "PBM E-score": -0.174}, {"sequence": "ATTCATCC", "PBM E-score": 0.202}, {"sequence": "ACCTTCCC", "PBM E-score": 0.0875}, {"sequence": "GCACTTAC", "PBM E-score": 0.0807}, {"sequence": "GAACGGAA", "PBM E-score": 0.346}, {"sequence": "CCTCGGAG", "PBM E-score": 0.408}, {"sequence": "CCGGGTAA", "PBM E-score": 0.418}, {"sequence": "AATCCGGT", "PBM E-score": 0.246}, {"sequence": "ATAGGATA", "PBM E-score": -0.00309}, {"sequence": "GTATCGAA", "PBM E-score": -0.0419}, {"sequence": "CGCCTCCC", "PBM E-score": -0.0433}, {"sequence": "ATGGTTTG", "PBM E-score": 0.117}, {"sequence": "AGTTTCCA", "PBM E-score": -0.103}, {"sequence": "CCCAGAGC", "PBM E-score": -0.299}, {"sequence": "GATTCCGA", "PBM E-score": 0.444}, {"sequence": "AACTCGGG", "PBM E-score": 0.383}, {"sequence": "CTACGAAG", "PBM E-score": -0.247}, {"sequence": "TACTCGCA", "PBM E-score": -0.0584}, {"sequence": "AGCCGGAT", "PBM E-score": 0.396}, {"sequence": "CCGAGCGA", "PBM E-score": 0.403}]}]}
